Assay results reported in the supplement of paper PMC7411054.
Counter-ions that a name gives are not always drawn.

What was measured:
Details in all cases: treatment time: 24 h
A549-ACTB-RAB5A [1] = experiment: lowest phenotypically active concentration; higher = less potent
Procedure, shortened: (§1)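 After 24 h at 0.3, 1, 3 or 9 µM, with four wells per treatment, fifteen gene-edited A549, HepG2 and WPMY1 reporter lines carrying BFP, GFP and RFP/FusionRed were imaged live. Each well's live-cell features were expressed relative to solvent control wells. Deviation required ≥3 of 4 wells past the 95th percentile of control Euclidean distances, and reproducibility a median replicate Pearson correlation over the 95th percentile of non-replicates. Phenotypic activity rested on both.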

A549-CANX-COX4 [2] = experiment: as above
Procedure, shortened: as §1

A549-GM130-SQSTM1 [3] = experiment: as above
Procedure, shortened: as §1

A549-TP53BP1-CLTA [4] = experiment: as above
Procedure, shortened: as §1

A549-TUBA1B-RELA [5] = experiment: as above
Procedure, shortened: as §1

HepG2-GM130-SQSTM1 [6] = experiment: as above
Procedure, shortened: as §1

A549-ACTB-RAB5A [7] = experiment: phenotypically active (imaging signature differs from DMSO and reproducible) at any of 0.3-9 uM (binary (1 = active, 0 = inactive)); higher = active
Procedure, shortened: as §1

A549-CANX-COX4 [8] = experiment: as above
Procedure, shortened: as §1

A549-GM130-SQSTM1 [9] = experiment: as above
Procedure, shortened: as §1

A549-TP53BP1-CLTA [10] = experiment: as above
Procedure, shortened: as §1

A549-TUBA1B-RELA [11] = experiment: as above
Procedure, shortened: as §1

HepG2-ACTB-RAB5A = experiment: as above
Procedure, shortened: as §1

HepG2-CANX-COX4 = experiment: as above
Procedure, shortened: as §1

HepG2-GM130-SQSTM1 [12] = experiment: as above
Procedure, shortened: as §1

HepG2-TP53BP1-CLTA = experiment: as above
Procedure, shortened: as §1

HepG2-TUBA1B-RELA = experiment: as above
Procedure, shortened: as §1

WPMY1-CANX-COX4 = experiment: as above
Procedure, shortened: as §1

WPMY1-GM130-SQSTM1 = experiment: as above
Procedure, shortened: as §1

WPMY1-TP53BP1-CLTA = experiment: as above
Procedure, shortened: as §1

WPMY1-TUBA1B-RELA = experiment: as above
Procedure, shortened: as §1

| Structure (SMILES) | lowest phenotypically active concentration (A549-ACTB-RAB5A [1]) [µM] | lowest phenotypically active concentration (A549-CANX-COX4 [2]) [µM] | lowest phenotypically active concentration (A549-GM130-SQSTM1 [3]) [µM] | lowest phenotypically active concentration (A549-TP53BP1-CLTA [4]) [µM] | lowest phenotypically active concentration (A549-TUBA1B-RELA [5]) [µM] | lowest phenotypically active concentration (HepG2-GM130-SQSTM1 [6]) [µM] | phenotypically active (A549-ACTB-RAB5A [7]) | phenotypically active (A549-CANX-COX4 [8]) | phenotypically active (A549-GM130-SQSTM1 [9]) | phenotypically active (A549-TP53BP1-CLTA [10]) | phenotypically active (A549-TUBA1B-RELA [11]) | phenotypically active (HepG2-ACTB-RAB5A) | phenotypically active (HepG2-CANX-COX4) | phenotypically active (HepG2-GM130-SQSTM1 [12]) | phenotypically active (HepG2-TP53BP1-CLTA) | phenotypically active (HepG2-TUBA1B-RELA) | phenotypically active (WPMY1-CANX-COX4) | phenotypically active (WPMY1-GM130-SQSTM1) | phenotypically active (WPMY1-TP53BP1-CLTA) | phenotypically active (WPMY1-TUBA1B-RELA) |
| --- | --- | --- | --- | --- | --- | --- | --- | --- | --- | --- | --- | --- | --- | --- | --- | --- | --- | --- | --- | --- |
| CO[C@H]1C=CC=C(C)C(=O)NC2=CC(=O)C(NCCN(C)C)=C(C[C@@H](C)C[C@H](OC)[C@H](O)[C@@H](C)C=C(C)[C@@H]1OC(N)=O)C2=O [17-DMAG hydrochloride] | ≤ 0.3 | ≤ 0.3 | ≤ 0.3 | ≤ 0.3 | ≤ 0.3 | ≤ 0.3 | 1 (active) | 1 (active) | 1 (active) | 1 (active) | 1 (active) | 1 (active) | 1 (active) | 1 (active) | 1 (active) | 1 (active) | 1 (active) | 1 (active) | 1 (active) | 1 (active) |
| O=C1Cc2c([nH]c3ccc(Br)cc23)-c2ccccc2N1 [Kenpaullone] | 3 | 3 | 3 | 3 | 3 | 3 | 1 (active) | 1 (active) | 1 (active) | 1 (active) | 1 (active) | 1 (active) | 1 (active) | 1 (active) | 1 (active) | 1 (active) | 1 (active) | 1 (active) | 1 (active) | 1 (active) |
| CNC(=O)c1ccccc1Sc1ccc2c(/C=C/c3ccccn3)n[nH]c2c1 [Axitinib] | 1 | 9 | 1 | 3 | 1 | 3 | 1 (active) | 1 (active) | 1 (active) | 1 (active) | 1 (active) | 1 (active) | 1 (active) | 1 (active) | 1 (active) | 1 (active) | 1 (active) | 1 (active) | 1 (active) | 1 (active) |
| CC1(C)CC(=O)C2=C(C1)NC(=S)NC2c1cccc(O)c1 (stereo not given) [Dimethylenastron] | 1 | 3 | 1 | 3 | 1 | 1 | 1 (active) | 1 (active) | 1 (active) | 1 (active) | 1 (active) | 1 (active) | 1 (active) | 1 (active) | 1 (active) | 1 (active) | 1 (active) | 1 (active) | 1 (active) | 1 (active) |
| CCC1=C[C@@H]2CN(C1)Cc1c([nH]c3ccccc13)[C@@](C(=O)OC)(c1cc3c(cc1OC)N(C)[C@H]1[C@@](O)(C(=O)OC)[C@H](OC(C)=O)[C@]4(CC)C=CCN5CC[C@]31[C@@H]54)C2 [vinorelbine] | ≤ 0.3 | ≤ 0.3 | ≤ 0.3 | ≤ 0.3 | ≤ 0.3 | ≤ 0.3 | 1 (active) | 1 (active) | 1 (active) | 1 (active) | 1 (active) | 1 (active) | 1 (active) | 1 (active) | 1 (active) | 1 (active) | 1 (active) | 1 (active) | 1 (active) | 1 (active) |
